# Assay outcomes as filed in PubChem BioAssay.
# Only some compounds are listed: those with a hit (about 2.2% of all), similar ones and a draw of the others.
# LGR2 antag = inhibitors of bursicon-induced LGR2 CRE-luciferase signal, primary screen, cell-based, HEK293, CRE-luciferase reporter, bursicon stimulation | Drosophila bursicon receptor LGR2 (rickets) | bursicon-stimulated, 4 h | inhibition, % at 9.99 µM | 380,000 compounds, 0.35% hits | AID 720647, 2013;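 active = drop in luminescence signal, shown as inhibition above about 50% in the replicate tests, limit read from the data, passing the limit was not always enough; inconclusive = probably only some replicates passing the limit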;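 also: agonist challenge used bursicon conditioned medium at about half maximal strength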
# TROY signal inh = inhibitors of TROY-driven NF-kB signaling, primary screen, Q293 LMP1-TROYcd cells, NF-kB luciferase, uHTS | inhibition, % at 10 µM | Q293 LMP1-TROYcd NF-kB luciferase reporter, 4 h | AID 1347056, 2019 | 360,000 compounds, 0.98% hits;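 active = compounds whose plate-normalised and pattern-corrected inhibition of the luciferase reporter signal at the single screening dose is 50% or more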
# TWEAK-Fn14 inh = inhibitors of TWEAK-Fn14 signaling, primary screen, luciferase reporter cells, uHTS | AID 1159606, 2016 | 360,000 compounds, 2% hits | inhibition, % at 10 µM | TWEAK-stimulated Fn14 reporter cells, luciferase luminescence, 8 h; in the data active = inhibition above about 50%
# HSP90 refold inh = HSP90 inhibitors, primary screen, cell lysate, luminescence; Rabbit reticulocyte lysate, luciferase refolding luminescence, 3 h; inhibition, % at 5.6 µM; 290,000 compounds, 0.91% hits; AID 1789, 2009;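 active = inhibition above the screen-wide mean plus 3 SD, computed separately per campaign, cut at about 16% in these data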;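 also: 0% = DMSO wells and 100% = 60 µM geldanamycin wells; inhibitors lower the luminescence because luciferase stays unfolded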
# * marks the source's active call; other numbers are inactive results; ? = inconclusive; . = no result given; ! = not active in a repeat.
SMILES,LGR2 antag,TROY signal inh,TWEAK-Fn14 inh,HSP90 refold inh
Cc1ccc(NC(=O)CNC(=O)c2ccco2)cc1Cl,-34.5,-12.3,-3.9,-4.5
CCNc1nc(NCc2ccccc2)nc(Oc2ccc(=O)[nH]n2)n1,.,-13.4,6.4,-1.2
C[C@H]1CN([C@@H](C)CO)C(=O)Cc2cc(NC(=O)Nc3cccc4ccccc34)ccc2O[C@@H]1CN(C)C(=O)Nc1ccc(F)cc1,-1.2,.,.,.
O=C(c1ccccc1Cl)N(C(=O)c1ccccc1Cl)c1nccc(-c2cccs2)n1,.,66.8*,77.0*,2.2
O=C(COC(=O)C1=COCCO1)Nc1ccccc1Oc1ccccc1,.,11.4,64.4*,-3.0
COc1ccc(CNc2nn3c(-c4cccc(C(=O)N(C)C)c4)cnc3s2)cc1,-2.5,50.1*,81.1*,.
O=C(CNC(=S)N(Cc1ccccc1F)C1CCCCC1)NCCCN1CCOCC1,-7.0,11.0,84.5*,-3.3
CC1(C)CNc2cc(N)ccc2S1,-14.8,51.4*,50.8*,8.3
COc1cc(OC)c(OC)cc1/C=N/Nc1nc2ccccc2[nH]1,-11.2,44.1,-5.3,-1.8
CCCN1[C@@H]2c3ccc(-c4ccc(F)cc4)c(=O)n3C[C@@H]2[C@@H](CO)[C@@H]1C(=O)OC,11.1,.,.,.
COc1ccccc1N(CC(=O)Nc1cccc(C(F)(F)F)c1)S(C)(=O)=O,9.8,11.6,1.9,-1.8
CC(/C=N/N1CCN(c2ccc(C)cc2)CC1)=C\c1ccccc1,0.2,7.5,-1.2,-1.9
O=S(=O)(Nc1ccc2c(c1)OCO2)c1cccs1,.,-0.1,-4.3,0.9
O=C(C[C@@H]1C=C[C@H](NC(=O)Cc2cccnc2)[C@@H](CO)O1)Nc1ccc(-c2ccccc2)cc1,1.1,.,.,.
COC(=O)c1ccc2nc(Nc3nc4c(F)cc(F)cc4s3)sc2c1,.,91.9*,104.9*,77.3*
CNC[C@@H]1Oc2cc(C#CCC(C)C)ccc2S(=O)(=O)N([C@@H](C)CO)C[C@H]1C,-11.9,.,.,.
CO[C@@H]1CN(C)C(=O)c2ccc(NS(=O)(=O)c3cn(C)cn3)cc2OC[C@H](C)N(CCC(F)(F)F)C[C@H]1C,-2.5,.,.,.
c1ccc(-c2csc(Nc3ccccn3)n2)cc1,-42.7,-13.1,53.2*,12.6
CC(=O)c1cccc(NC(=O)COC(=O)COc2c(Cl)cc(Cl)c3ccc(C)nc23)c1,.,28.0,63.1*,2.4
COc1cc2c(cc1OC)/C(=C/c1ccc(Cl)cc1)C(=O)OC2,20.4,50.2*,25.3,3.4
CC(C)C(NC(=O)CN1C(=O)c2ccccc2S1(=O)=O)C(C)C,-18.7,-21.0,0.1,2.4
CN(C)C(=O)C[C@H]1C=C[C@H](NC(=O)C2CCOCC2)[C@H](CO)O1,2.7,.,.,.
O=C(CCN1C(=O)/C(=C/c2ccccc2F)SC1=S)NCCCN1CCOCC1,-3.9,6.1,50.4*,-1.9
CN1c2ccc(-c3cccc(F)c3)cc2[C@H]2[C@H](CCN2C(=O)c2ccc3c(c2)OCO3)[C@@H]1CO,0.9,.,.,.
CO[C@@H]1CN(C)C(=O)c2ccc(NC(=O)C3CCC3)cc2OC[C@H](C)N(C(=O)NC(C)C)C[C@@H]1C,-26.1,.,.,.
SMILES,LGR2 antag,TROY signal inh,TWEAK-Fn14 inh,HSP90 refold inh
COc1cc(Br)cc(/C=C/c2ccc3cccc(O)c3n2)c1OC,-2.1,-26.6,0.5,6.6
COc1cccc(/C=C/c2ccc3cccc(O)c3n2)c1OC,-53.9,48.3,82.4*,-1.1
Cc1nc(=S)c2c([nH]1)-c1ccccc1CC21CCCCC1,1.9,-5.3,75.4*,-1.2
O=C(NCCc1ccccc1)C1CCCN1C(=O)NCc1ccccc1 (stereo not drawn),.,2.3,-3.0,-0.9
Cc1cc(NC(=O)c2ccc(Cn3cc([N+](=O)[O-])cn3)o2)no1,-3.7,11.2,3.0,-0.3
COc1ccc(-c2cc(N)n(S(=O)(=O)c3c(F)c(F)c(F)c(F)c3F)n2)cc1OC,-14.8,9.1,50.8*,-1.7
O=C(CCCO)NC1Cc2ccccc2C1,-0.3,2.1,59.8*,3.2
CC(C)NC(=O)Nc1ccc2c(c1)C(=O)N([C@@H](C)CO)C[C@@H](C)[C@H](CN(C)S(=O)(=O)c1cn(C)cn1)O2,-7.5,.,.,.
CCc1ccc(OCC(=O)Nc2ccc(-c3nc4ccccc4o3)c(O)c2)cc1,.,-58.1,-2.2,-0.2
CO[C@H]1CN(C)C(=O)c2ccc(NS(C)(=O)=O)cc2OC[C@H](C)N(Cc2cncnc2)C[C@H]1C,-13.0,.,.,.
COc1ccc(S(=O)(=O)N2CC[C@@H]3[C@H]2c2cc(C#Cc4ccccc4OC)ccc2N[C@@H]3CO)cc1,23.6,.,.,.
CC(C)c1ccc(NC(=O)Nc2nc(C(N)c3ccccc3)cs2)cc1 (stereo not drawn),94.1*,-8.1,-21.1,.
CC(=O)c1sc(NC(=O)CCS(=O)(=O)c2ccc(Cl)cc2)nc1C,-6.4,-14.4,13.4,.
CC(=O)Nc1cccc(-c2nc3ccccc3o2)c1,-11.4,-35.1,-10.3,-2.2
COCC#Cc1cnc2c(c1)C(=O)N([C@@H](C)CO)C[C@H](C)[C@H](CN(C)S(=O)(=O)c1ccccc1)O2,-4.0,.,.,.
Cc1ccc(Cl)cc1NC(=O)COC(=O)C12CC3CC(CC(C3)C1)C2,.,4.3,66.8*!,8.2
C=CCC[C@@H](Cc1ccc(F)cc1)C(=O)OC[C@@H](Cc1c[nH]c2ccccc12)NC(=O)[C@H](CC=C)CC(=O)N(CCO)Cc1ccccc1,43.4,33.2,57.5*,.
N=C1C(c2nc(-c3ccc(F)cc3)cs2)=C(O)CN1Cc1ccc(Cl)cc1,.,2.5,105.9*,3.0
COc1ccc(C(=O)N2CCC(C(=O)Nc3ccc4c(c3)OCCO4)CC2)cc1,.,48.0,79.3*,9.1
O=C(c1cnccn1)N1CC(=O)N2[C@@H](CO)[C@H](c3ccc(-c4ccccc4)cc3)[C@@H]2C1,-1.3,.,.,.
O=C(NCCC1=CCCCC1)c1ccc([N+](=O)[O-])cc1,-10.1,-24.6,18.1,12.8
CC1(C(=O)Nc2ccc3c(c2)OCCO3)CCN1C(=O)Cc1ccc(-c2ccccc2)cc1 (stereo not drawn),1.4,46.2,73.6*,.
NC(c1csc(NC(=O)Nc2cccc(Cl)c2)n1)c1ccccc1Cl (stereo not drawn),42.0,41.9,63.3*,.
C/C=C/c1ccc2c(c1)O[C@H](CN(C)C(=O)NCCC)[C@@H](C)CN([C@@H](C)CO)S2(=O)=O,-2.1,.,.,.
O=C(C[C@@H]1CC[C@H]2[C@@H](COC[C@H](O)CN2Cc2ccc3c(c2)OCO3)O1)Nc1ccc(-c2ccccc2)cc1,16.3,.,.,.
Cc1c(NC(=O)c2ccccc2NC(=O)c2ccccc2)cccc1C(=O)O,-10.8,-9.7,-16.8,-0.3
COc1ccc(C2Nc3cccc4cccc(c34)N2)cc1,3.5,-15.3,2.5,7.0
CC(C)NC(=O)Nc1cccc2c1O[C@@H](CN(C)Cc1ccc(C(=O)O)cc1)[C@@H](C)CN([C@@H](C)CO)C2=O,-5.0,.,.,.
O=[N+]([O-])c1ccc(-n2nnnc2-c2ccccc2)c([N+](=O)[O-])c1,40.1,16.9,87.4*,-0.6
